Experiment [1] is described as follows: A CellTox Green Cytotoxicity Assay to monitor cytotoxicity in HEK293 cells - 8 hour (AID 1224884). Also: nearly all actives have a fitted effect of over 35% in size. Also: potency is read from the fitted curve at half-maximal effect. The method, boiled down:
(§1)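 Seeding of HEK293 cells together with cytotoxicity dye preceded a 5 h incubation at 37 C/5% CO2. Test compounds in DMSO were then added and fluorescence monitored across 40 h.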

Experiment [2] is described as follows: qHTS RealTime-Glo MT Cell Viability Assay in HepG2 cells - 16 hour (AID 1224885). Also: nearly all actives have a fitted effect of over 50% in size. The essentials:
(§2)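 HepG2 suspension premixed with RealTime-Glo reagents is plated at 600 cells per well and left 5 h at 37 C/5% CO2. Compounds in DMSO then go in, and bioluminescence reflecting viable cell number is recorded over 40 h.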
(In qHTS, concentration-response curves come from the screen itself.)

Experiment [3] is described as follows: A CellTox Green Cytotoxicity Assay to monitor cytotoxicity in HEK293 cells - 16 hour (AID 1224888). Also: nearly all actives have a fitted effect of over 35% in size. The method, boiled down:
as §1

Experiment [4] in a line: qHTS RealTime-Glo MT Cell Viability Assay in HepG2 cells - 0 hour (AID 1224889). Also: nearly all actives have a fitted effect of over 50% in size. The essentials:
as §2

Experiment [5] can be described thus: A CellTox Green Cytotoxicity Assay to monitor cytotoxicity in HepG2 cells - 8 hour (AID 1224890). Also: nearly all actives have a fitted effect of over 45% in size. The essentials: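 Nonlytic assay: viable cells exclude the dye, so fluorescence scales with cell death. HepG2 at 600 cells/well, compounds added after 5 h, signal read across 40 h.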
Experiment [6] in a line: qHTS assay to identify small molecule antagonists of the estrogen receptor alpha (ER-alpha) signaling pathway using the BG1 cell line in the presence of 0.1 nM 17-beta-estradiol - cell viability counter screen (AID 1259241). Also: nearly all actives have a fitted effect of over 40% in size. The essentials: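 Live-cell protease activity (CellTiter-Fluor fluorescence, 30 min) was read in the same wells after VM7Luc4E2 cells had been exposed to compounds with 0.1 nM 17beta-estradiol for 22 hr at 37C.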

Experiment [7] can be described thus: qHTS assay to identify small molecule antagonists of the androgen receptor (AR) signaling pathway using the MDA cell line in the presence of 0.5 nM R1881 - cell viability counter screen (AID 1259242). Also: nearly all actives have a fitted effect of over 45% in size. The essentials:
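R1881 at 0.5 nM final stimulated MDA-kb2 cells during 16 hr compound treatment at 37C. Cytotoxicity read: CellTiter-Fluor fluorescence after 30 min.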

Experiment [8] concerns the target Androgen receptor (Homo sapiens) (UniProt P10275). The experiment in a line: qHTS assay to identify small molecule antagonists of the androgen receptor (AR) signaling pathway using the MDA cell line in the presence of 0.5 nM R1881 (AID 1259243). Also: nearly all actives have a fitted effect of over 50% in size. Also: potency is read from the fitted curve at half-maximal effect. The essentials:
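We exposed MDA-kb2 cells to compounds under 0.5 nM R1881 stimulation for 16 hr at 37C and quantified MMTV-driven luciferase by luminescence.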

A short description of experiment [9]: qHTS assay to identify small molecule HDAC inhibitors (AID 1259364).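 Also: wild-type HCT-116 cells with endogenous class I/II HDAC activity; top concentration of the series differs between compounds; nearly all actives have a fitted effect of over 45% in size.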 The essentials: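 Relative class I and II HDAC activity is taken from the luminogenic signal in HCT-116 cells, with compound exposure 2 hr and reagent development 30 min at room temperature.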
Experiment [10] in a line: qHTS assay to identify small molecule HDAC inhibitors - cell viability counter screen (AID 1259365). Also: series mostly up to about 92 µM; nearly all actives have a fitted effect of over 50% in size. The essentials:
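HCT-116 (wild type), 1,500 cells/well, overnight 37C/5% CO2; compound in DMSO 2hr; CellTiter-Glo 30min RT; luminescence read.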

Experiment [11] in a line: qHTS assay to identify small molecule agonists of the sonic hedgehog signaling (Shh) pathway - cell viability counter screen (AID 1259366). Also: nearly all actives have a fitted effect of over 50% in size. The method, boiled down:
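CellTiter-Fluor fluorescence read-out, 1 hr at 37C, added after 23hr compound exposure. Cells: 3T3 Gli1-Luc, an NIH/3T3 clone with stably integrated Gli1-Luc reporter, plated 4hr before compound.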

A short description of experiment [12]: qHTS assay to identify small molecule antagonists of the sonic hedgehog signaling (Shh) pathway - cell viability counter screen (AID 1259367). Also: nearly all actives have a fitted effect of over 55% in size. Also: potency is read from the fitted curve at half-maximal effect. The essentials: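 NIH/3T3-derived Gli1-Luc reporter cells (2,000 per well) rested 4 hr at 37 C, then received DMSO compounds plus conditioned medium. After 23 hr of treatment, CellTiter-Fluor was added for 1 hr at 37C and fluorescence read.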

The nature of experiment [13]: qHTS assay to identify small molecule agonists of the sonic hedgehog signaling (Shh) pathway (AID 1259368; calls by dose curve;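 also: NIH/3T3-derived 3T3Gli1-Luc cells carrying a stable Gli1-driven firefly luciferase reporter; series mostly up to about 92 µM; nearly all actives have a fitted effect of over 15% in size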). The method, boiled down:
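Mouse fibroblast (NIH/3T3) reporter cells with stably integrated Gli1-Luc were treated 24 hr with compound; firefly luciferase luminescence served as the read-out.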

Experiment [14] in a line: qHTS assay to identify small molecule antagonists of the sonic hedgehog signaling (Shh) pathway (AID 1259369; calls by dose curve; also: nearly all actives have a fitted effect of over 45% in size; also: potency is read from the fitted curve at half-maximal effect). The method, boiled down: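 Conditioned medium drives Shh signalling in 3T3Gli1-Luc cells; compounds in DMSO co-applied, 24hr at 37 C, then luciferase luminescence.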
In experiment [15] the target is Estrogen receptor beta (Homo sapiens) (UniProt Q92731). Nature of the experiment: qHTS assay to identify small molecule agonists of the estrogen receptor beta (ER-beta) signaling pathway (AID 1259377; active = well fitted activation curve with a large enough effect in the signal ratio in the repeat runs, not every such curve was filed as active; the % refers to the signal ratio). The essentials: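 Beta-lactamase reporter readout: fluorescence of LiveBLAzer B/G FRET substrate after 2 h at room temperature, following 16 h compound treatment of ER-beta-UAS-bla HEK293T cells at 37C in 2% charcoal-stripped FBS medium.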
Estrogen receptor beta (Homo sapiens), sequence (Q92731 whole entry, looked up): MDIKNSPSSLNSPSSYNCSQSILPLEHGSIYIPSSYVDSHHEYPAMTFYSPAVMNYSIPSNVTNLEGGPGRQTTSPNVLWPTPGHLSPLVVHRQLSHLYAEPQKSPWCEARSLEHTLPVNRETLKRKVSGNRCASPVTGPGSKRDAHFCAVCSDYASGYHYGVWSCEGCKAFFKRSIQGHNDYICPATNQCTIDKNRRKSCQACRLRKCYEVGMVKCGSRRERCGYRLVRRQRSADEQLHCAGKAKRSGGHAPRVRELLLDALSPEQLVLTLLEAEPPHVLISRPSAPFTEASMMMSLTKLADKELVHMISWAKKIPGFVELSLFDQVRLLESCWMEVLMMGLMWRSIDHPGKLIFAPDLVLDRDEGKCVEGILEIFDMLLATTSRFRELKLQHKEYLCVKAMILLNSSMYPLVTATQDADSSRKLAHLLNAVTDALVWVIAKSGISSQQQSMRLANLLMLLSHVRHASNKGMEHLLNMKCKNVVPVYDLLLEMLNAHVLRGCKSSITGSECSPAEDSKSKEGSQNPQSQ

Experiment [16] has the same target. The experiment in a line: qHTS assay to identify small molecule antagonists of the estrogen receptor beta (ER-beta) signaling pathway (AID 1259378; active = well fitted inhibition curve with a large enough effect in the signal ratio in the repeat runs, not every such curve was filed as active; the % refers to the signal ratio). The essentials:
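ER-beta-UAS-bla HEK293T (GripTite) cells in 2% charcoal-stripped FBS medium were preincubated 6 hr at 37C, dosed with compound, then stimulated with 1 nM E2 (final) for 16 hr; beta-lactamase reporter read by B/G FRET fluorescence after 2 hr substrate loading.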

Experiment [17] is described as follows: qHTS RealTime-Glo MT Cell Viability Assay in HEK293 cells - 24 hour (AID 1224886). Also: nearly all actives have a fitted effect of over 50% in size. Also: potency is read from the fitted curve at half-maximal effect. The method, boiled down: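 Reads taken at 0, 8, 16, 24, 32 and 40 h from the same wells. HEK293 cells (600/well) carried RealTime-Glo reagents from seeding, with compound added after a 5 h settle at 37 C.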
Experiment [18] is described as follows: qHTS RealTime-Glo MT Cell Viability Assay in HEK293 cells - 8 hour (AID 1224887). Also: nearly all actives have a fitted effect of over 50% in size. Also: potency is read from the fitted curve at half-maximal effect. The method, boiled down:
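Tox21 screen in HEK293 using RealTime-Glo MT chemistry, with cells and reagent co-dispensed. Luminescence proportional to viable cell number was captured at intervals during 40 h compound exposure at 37 C.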

The target of experiment [19] is Estrogen receptor (Homo sapiens) (UniProt P03372). The experiment in a line: qHTS assay to identify small molecule antagonists of the estrogen receptor alpha (ER-alpha) signaling pathway using the BG1 cell line in the presence of 0.1 nM 17-beta-estradiol (AID 1259244). Also: nearly all actives have a fitted effect of over 50% in size. Also: potency is read from the fitted curve at half-maximal effect. The method, boiled down: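 VM7Luc4E2; 4xERE-luciferase; 0.1 nM E2 final; 22 h co-incubation, 37C; ONE-Glo luminescence after 30 min at room temperature.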
Estrogen receptor (Homo sapiens), sequence (P03372 whole entry, looked up): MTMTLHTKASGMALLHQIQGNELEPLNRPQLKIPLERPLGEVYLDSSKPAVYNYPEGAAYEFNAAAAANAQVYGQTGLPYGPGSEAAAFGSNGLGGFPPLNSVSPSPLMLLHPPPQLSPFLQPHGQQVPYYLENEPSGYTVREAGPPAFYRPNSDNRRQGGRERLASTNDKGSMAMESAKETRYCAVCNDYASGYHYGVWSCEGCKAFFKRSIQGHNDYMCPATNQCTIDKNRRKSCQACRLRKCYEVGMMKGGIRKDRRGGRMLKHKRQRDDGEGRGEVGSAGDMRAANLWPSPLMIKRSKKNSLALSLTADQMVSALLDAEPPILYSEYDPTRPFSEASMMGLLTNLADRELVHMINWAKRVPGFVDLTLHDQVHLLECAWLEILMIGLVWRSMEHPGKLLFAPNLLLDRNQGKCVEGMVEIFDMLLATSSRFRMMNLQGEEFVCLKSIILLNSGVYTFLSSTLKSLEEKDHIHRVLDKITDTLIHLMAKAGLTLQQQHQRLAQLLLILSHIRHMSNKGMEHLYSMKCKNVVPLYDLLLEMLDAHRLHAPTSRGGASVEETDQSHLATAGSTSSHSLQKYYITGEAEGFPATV

Unmarked numbers belong to inactive results. Results filed as inconclusive are left out. Activity calls are given as the source filed them. Unless noted, calls follow the shape of the dose curve; as a rule, active = well fitted curve in the direction sought with a large enough effect in the repeat runs; inconclusive = weak or mixed curves; inactive = no such curve, though single readings can be large; an effect the other way counts as inactive or inconclusive.

Androgen receptor (Homo sapiens), sequence (P10275 whole entry, looked up): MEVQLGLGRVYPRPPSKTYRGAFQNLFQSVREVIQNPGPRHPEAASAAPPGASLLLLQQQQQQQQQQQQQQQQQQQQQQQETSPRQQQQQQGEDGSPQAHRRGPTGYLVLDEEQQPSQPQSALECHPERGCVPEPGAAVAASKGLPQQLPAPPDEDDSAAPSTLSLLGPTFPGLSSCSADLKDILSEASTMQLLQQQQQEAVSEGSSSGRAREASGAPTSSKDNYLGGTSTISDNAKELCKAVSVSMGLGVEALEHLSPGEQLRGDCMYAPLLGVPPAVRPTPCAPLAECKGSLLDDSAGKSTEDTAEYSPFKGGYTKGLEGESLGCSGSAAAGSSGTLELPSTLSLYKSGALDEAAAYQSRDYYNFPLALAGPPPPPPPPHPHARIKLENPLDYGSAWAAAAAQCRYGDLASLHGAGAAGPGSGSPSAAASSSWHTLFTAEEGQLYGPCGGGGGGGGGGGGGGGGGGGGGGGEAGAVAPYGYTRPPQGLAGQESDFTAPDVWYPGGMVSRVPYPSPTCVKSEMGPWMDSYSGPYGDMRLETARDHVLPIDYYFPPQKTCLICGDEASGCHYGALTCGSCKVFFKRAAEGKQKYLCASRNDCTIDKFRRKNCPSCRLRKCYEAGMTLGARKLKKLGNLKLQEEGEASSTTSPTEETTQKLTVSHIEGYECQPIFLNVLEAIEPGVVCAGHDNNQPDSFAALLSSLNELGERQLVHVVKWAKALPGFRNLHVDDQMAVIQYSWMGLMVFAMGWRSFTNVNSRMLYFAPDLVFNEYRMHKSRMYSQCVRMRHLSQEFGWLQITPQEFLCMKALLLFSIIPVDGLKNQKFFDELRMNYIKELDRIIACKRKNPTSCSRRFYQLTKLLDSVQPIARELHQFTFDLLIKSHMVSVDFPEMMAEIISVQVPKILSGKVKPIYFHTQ

For the compound `O=C1CCC(=O)N1`, the Potency result in experiment [1], in experiment [2], in experiment [3], in experiment [4], in experiment [5] and in experiment [6] was “inactive” each time. The Potency entry in experiment [7], in experiment [8], in experiment [9], in [10], in experiment [11] and in experiment [12] was “inactive” in each case. Besides, the Potency result in experiment [13], in [14] and in experiment [16] was “inactive” in each case. For the same compound, in [15], the compound was classed as inactive.

For the compound `CCCCCCCCCCCCCCCCCCNC(=O)OC1CCN(C(=O)OC[C@H](COC(=O)N(Cc2cccc[n+]2CC)C(=O)c2ccccc2OC)OC)CC1`, the Potency in experiment [1] was 26.8 µM (active); in [17], 10.7 µM (active); in experiment [18], 21.3 µM (active); in experiment [8], 23.7 µM (active); in experiment [19], 29.8 µM (active); in experiment [14], 26.6 µM (active). The Potency result in experiment [4], in [9], in experiment [10], in [11], in [12] and in experiment [13] was “inactive” each time.

`N#Cc1ccc(C/C(=N/NC(=O)Nc2ccc(OC(F)(F)F)cc2)c2cccc(C(F)(F)F)c2)cc1`: the Potency result in experiment [1], in [17], in experiment [18], in experiment [3], in experiment [4] and in [5] was “inactive” throughout. For the same compound, the Potency entry in experiment [7], in experiment [8], in [9], in experiment [10], in experiment [11] and in experiment [12] was “inactive” in each case. The Potency result in experiment [13] is “inactive”.

Take `C=CC(=O)OCC(Br)CBr` (stereo not given): the Potency entry in experiment [1], in experiment [2], in experiment [18], in [3], in [4] and in experiment [5] was “inactive” in each case. Moreover, the Potency result in [7], in [8], in experiment [19], in [9], in experiment [10] and in experiment [11] was “inactive” each time. For the same compound, the Potency entry in experiment [12], in experiment [13] and in experiment [16] was “inactive” throughout. For the same compound, in [15], the result was inactive.

`CO[Si](OC)(c1ccccc1)c1ccccc1`: the Potency result in experiment [1], in experiment [17], in [18], in [3], in [4] and in experiment [5] was “inactive” in each case. For the same compound, the Potency entry in experiment [7], in experiment [9], in experiment [10], in [13] and in [16] was “inactive” throughout. The Potency in experiment [12] is 43.3 µM (active); in experiment [14], 21.7 µM (active).

Regarding `CC(c1cc(C(C)(C)C)cc(C(C)(C)C)c1O)c1cc(C(C)(C)C)cc(C(C)(C)C)c1O`, the Potency entry in experiment [1], in [2], in experiment [18], in experiment [3], in [4] and in experiment [5] was “inactive” in each case. Besides, the Potency result in [6], in [7], in experiment [19], in experiment [9], in experiment [10] and in [11] was “inactive” in each case. The Potency entry in experiment [12], in experiment [13] and in experiment [16] was “inactive” each time. Further, the outcome in [15] was inactive.

With `O=C(Nc1ccc([N+](=O)[O-])cc1)Nc1ccc([N+](=O)[O-])cc1` (tested in a mixture with another compound), the Potency result in experiment [1], in experiment [2], in experiment [18], in [3], in [4] and in experiment [5] was “inactive” each time. Besides, the Potency entry in [7], in experiment [9], in experiment [10], in experiment [11], in [12] and in experiment [13] was “inactive” each time. Also, the Potency result in experiment [16] was “inactive”. Further, in experiment [15], the result was inactive.

`Clc1cccc(Cl)n1`: the Potency entry in [1], in [2], in experiment [17], in [18], in experiment [4] and in experiment [5] was “inactive” in each case. Also, the Potency entry in experiment [7], in [8], in [19], in experiment [9], in experiment [10] and in experiment [11] was “inactive” in each case. Further, the Potency entry in experiment [12], in experiment [13] and in experiment [14] was “inactive” each time.

(Values after PubChem BioAssay (Tox21).)
